SMILES strings stand for the structures. Results filed as inconclusive are left out. A call without a number means that no potency is given here. Calls of active or inactive are those of the source. Calls come from the whole dose curve; as a rule, active = well fitted inhibition curve with a large enough effect; inconclusive = small, poorly fitted or top-dose-only effect; inactive = flat fitted curve, though single readings scatter.
Potency is the fitted concentration of half-maximal effect.

This assay is described as follows: CHOP2 Reporter Counterscreen Assay for Inhibitors of Ubiquitin-specific Protease USP2a.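 Note: activated enterokinase alone at 50 pM in a cell-free format rather than USP2a or CHOP2; nearly all actives have a fitted effect of over 55% in size.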 To be noted: purified enterokinase, fluorogenic substrate, 485/531 nm; series mostly up to 38.3 µM. In short, it runs like this: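 Fluorescence (485/531 nm) read 10 min after adding 25nM reporter substrate to 50 pM activated EK preincubated 30 min RT with compound; Tris pH 8.0/CaCl2/CHAPS buffer. Data normalized to buffer-alone inhibition; concentration-response curves fitted.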
Consider `Cc1c(NC(=O)C2CCCN(S(=O)(=O)c3cnc[nH]3)C2)c(=O)n(-c2ccccc2)n1C` (configuration not stated), for which the Potency result is “inactive”.

Take `C=CCSC1=N/C(=C\C=C\c2ccco2)C(=O)S1`: the Potency was 7.94 µM (active).

For `CCOc1ccccc1C(=O)Nc1nnc(C(C)C)s1`, the Potency entry is “inactive”.

For the molecule `CC(C)CC(c1nnnn1CC1CCCO1)N1CCN(c2nc3ccccc3s2)CC1` (configuration not stated), the Potency result was “inactive”.

In the case of `Cc1ccc(C=Nc2ccccc2C(N)=O)cc1`, the Potency entry was “inactive”.

With `CC(/C=N/NC(=O)c1cc(-c2cccs2)[nH]n1)=C\c1ccccc1`, the Potency result is “inactive”.

As for `O=C(O)CC1(CC(=O)Nc2ccc3ccccc3c2)CCCCC1`, the Potency result is “inactive”.

With `Cn1nnnc1Sc1ncnc2scc(-c3ccc4c(c3)OCO4)c12`, the Potency result is “inactive”.

As for `CNS(=O)(=O)c1cccc(C(=O)OCC(=O)c2cc(C)n(-c3ccc4c(c3)OCO4)c2C)c1`, the Potency result was “inactive”.

For `O=C(COc1ccccc1)Nc1nnc(-c2ccc(Cl)s2)o1`, the Potency result is “inactive”.

As to `Cc1n[nH]c(C)c1S(=O)(=O)N1CCCC(C(=O)NC2CCCc3ccccc32)C1` (configuration not stated), the Potency result is “inactive”.

As for `COc1cc(-c2nc(-c3ccc4c(c3)-c3ccccc3S4(=O)=O)c(-c3ccccc3)[nH]2)cc(OC)c1O`, the Potency entry is “inactive”.

For `Cc1ccc(C(=O)c2coc3c2C(=O)C(=O)c2ccccc2-3)cc1`, the Potency entry is “inactive”.

Regarding `O=C(Nc1nnc(SCCC2OCCO2)s1)C1CC(=O)N(c2ccc(F)cc2)C1` (configuration not stated), the Potency was 11.2 µM (active).

On to `COc1cc2c(C(=O)N3CCN(c4cccc(Cl)c4)CC3)cn(CC(C)C)c(=O)c2cc1OC`, for which the Potency entry was “inactive”.

For `O=C(CSc1nc(N2CCCCC2)nc(N2CCCCC2)n1)N1CCN(c2ccccc2)CC1`, the Potency entry was “inactive”.

As to `O=C(Nc1ccc2c(c1)OCO2)NC1(C(F)(F)F)Oc2ccccc2O1`, the Potency result is “inactive”.

The values above are taken from PubChem BioAssay AID493169 (National Center for Advancing Translational Sciences (NCATS), 2011).
